# Test results: the supplement of paper PMC8728848
# The entries come from a sample that favours the strongest signals as a whole.
# B1: LcH (Lens culinaris), P02870 (protein)
# chain: TETTSFSITKFSPDQQNLIFQGDGYTGKEGLTLTKVSKETGGRALYSTPIHIWDRDTVNVANFVTNGSQVFRESPNGYNVADGFTFFIAPVDTKPQTGGGYLGVFYNGKEYDKTSQTVAVEFDTFYNAAWDPSNKERHIGIDVNSIKSVNTKSWNLQNGVTSYTLNEVVPLKDVVPEWVRIGFSATTGAEFAAQEVHSWSFNSQLGHTSKS
# Legend:
# Assay in all cases: glycan array binding signal (z-score within array); higher = stronger binding
# Details in all cases: glycan notation: IUPAC condensed, linker removed
# [1] = molecular target: Fuc(a1-2)Gal(b1-3)[Fuc(a1-4)]GlcNAc(b1-2)Man(a1-3)[Fuc(a1-2)Gal(b1-3)[Fuc(a1-4)]GlcNAc(b1-2)Man(a1-6)]Man(b1-4)GlcNAc(b1-4)GlcNAc
# How it was run: (§1)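 Negative Z-scores can be read as non-binding. The Z-score is calculated within each array and then averaged across arrays of one protein sequence at different concentrations or buffers and across linkers. Arrays, 3228 in all, were curated from the Consortium for Functional Glycomics database and kept only where the protein sequence was available.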
# [2] = molecular target: Fuc(a1-2)Gal(b1-4)GlcNAc(b1-3)Gal(b1-4)GlcNAc
# How it was run: as §1
# [3] = molecular target: Fuc(a1-2)Gal6S(b1-4)Glc6S
# How it was run: as §1
# [4] = molecular target: Fuc(a1-2)[GalNAc(a1-3)]Gal(b1-4)GlcNAc(b1-3)Gal(b1-4)GlcNAc(b1-3)Gal(b1-4)GlcNAc
# How it was run: as §1
# [5] = molecular target: Fuc(a1-3)[Gal3S(b1-4)]Glc6S
# How it was run: as §1
# [6] = molecular target: Fuc(a1-3)[Neu5Ac(a2-3)]Gal(b1-4)GlcNAc(b1-3)GalNAc
# How it was run: as §1
# [7] = molecular target: Gal(b1-3)GalNAc(a1-3)[Fuc(a1-2)]Gal(b1-4)Glc
# How it was run: as §1
# [8] = molecular target: Gal(b1-3)GalNAc(a1-3)[Fuc(a1-2)]Gal(b1-4)GlcNAc
# How it was run: as §1
# [9] = molecular target: Gal(b1-3)GlcNAc(b1-2)Man(a1-3)[Gal(b1-3)GlcNAc(b1-2)Man(a1-6)]Man(b1-4)GlcNAc(b1-4)[Fuc(a1-6)]GlcNAc
# How it was run: as §1
# [10] = molecular target: Gal(b1-3)GlcNAc(b1-3)Gal(b1-3)GlcNAc
# How it was run: as §1
# [11] = molecular target: Gal(b1-4)GlcNAc(b1-2)Man(a1-3)[Gal(b1-4)GlcNAc(b1-2)Man(a1-6)]Man(b1-4)GlcNAc(b1-4)[Fuc(a1-6)]GlcNAc
# How it was run: as §1
# [12] = molecular target: Gal(b1-4)GlcNAc(b1-3)[Gal(b1-4)GlcNAc(b1-6)]Gal(b1-4)GlcNAc
# How it was run: as §1
# Glc(a1-6)Glc(a1-6)Glc = molecular target: Glc(a1-6)Glc(a1-6)Glc
# How it was run: as §1
# GlcA(b1-6)Gal = molecular target: GlcA(b1-6)Gal
# How it was run: as §1
# [13] = molecular target: GlcNAc(a1-6)Gal(b1-4)GlcNAc
# How it was run: as §1
# [14] = molecular target: GlcNAc(b1-2)Man(a1-3)[GlcNAc(b1-2)Man(a1-6)]Man(b1-4)GlcNAc(b1-4)GlcNAc
# How it was run: as §1
# [15] = molecular target: GlcNAc(b1-2)Man(a1-3)[GlcNAc(b1-2)Man(a1-6)]Man(b1-4)GlcNAc(b1-4)[Fuc(a1-6)]GlcNAc
# How it was run: as §1
# [16] = molecular target: GlcNAc(b1-3)[GlcNAc(b1-4)][GlcNAc(b1-6)]GlcNAc
# How it was run: as §1
# [17] = molecular target: GlcNAc(b1-3)[GlcNAc(b1-6)]GalNAc
# How it was run: as §1
# [18] = molecular target: GlcNAc(b1-4)GlcNAc(b1-4)GlcNAc
# How it was run: as §1
# [19] = molecular target: Man(a1-2)Man(a1-3)[Man(a1-2)Man(a1-6)]Man
# How it was run: as §1
# [20] = molecular target: Man(a1-2)Man(a1-3)[Man(a1-2)Man(a1-6)]Man(a1-6)[Man(a1-2)Man(a1-2)Man(a1-3)]Man
# How it was run: as §1
# [21] = molecular target: Neu5Ac(a2-3)Gal(b1-4)GlcNAc(b1-6)[Neu5Ac(a2-3)Gal(b1-3)]GalNAc
# How it was run: as §1
# [22] = molecular target: Neu5Ac(a2-3)Gal(b1-4)[Fuc(a1-3)]GlcNAc(b1-3)Gal(b1-4)GlcNAc
# How it was run: as §1
# [23] = molecular target: Neu5Ac(a2-3)GalNAc(b1-4)GlcNAc
# How it was run: as §1
# [24] = molecular target: Neu5Ac(a2-6)Gal(b1-4)GlcNAc(b1-2)Man(a1-3)[Neu5Ac(a2-6)Gal(b1-4)GlcNAc(b1-2)Man(a1-6)]Man(b1-4)GlcNAc(b1-4)GlcNAc
# How it was run: as §1
# [25] = molecular target: Neu5Ac(a2-6)Gal(b1-4)GlcNAc(b1-2)Man(a1-6)[Man(a1-3)]Man(b1-4)GlcNAc(b1-4)GlcNAc
# How it was run: as §1
# [26] = molecular target: Neu5Ac(a2-8)Neu5Ac(a2-8)Neu5Ac(a2-3)Gal(b1-4)Glc
# How it was run: as §1
# [27] = molecular target: Neu5Ac(b2-6)Gal(b1-4)GlcNAc
# How it was run: as §1
binder,measurement,setting,value
B1,glycan array binding signal (z-score),[1],-0.091
same,glycan array binding signal (z-score),[2],-0.141
same,glycan array binding signal (z-score),[3],-0.104
same,glycan array binding signal (z-score),[4],-0.108
same,glycan array binding signal (z-score),[5],-0.119
same,glycan array binding signal (z-score),[6],-0.132
same,glycan array binding signal (z-score),[7],-0.147
same,glycan array binding signal (z-score),[8],-0.093
same,glycan array binding signal (z-score),[9],14.3
same,glycan array binding signal (z-score),[10],-0.142
same,glycan array binding signal (z-score),[11],9.53
same,glycan array binding signal (z-score),[12],-0.138
same,glycan array binding signal (z-score),Glc(a1-6)Glc(a1-6)Glc,-0.098
same,glycan array binding signal (z-score),GlcA(b1-6)Gal,-0.111
same,glycan array binding signal (z-score),[13],-0.102
same,glycan array binding signal (z-score),[14],1.2
same,glycan array binding signal (z-score),[15],6.22
same,glycan array binding signal (z-score),[16],-0.125
same,glycan array binding signal (z-score),[17],-0.082
same,glycan array binding signal (z-score),[18],-0.107
same,glycan array binding signal (z-score),[19],1.24
same,glycan array binding signal (z-score),[20],3.73
same,glycan array binding signal (z-score),[21],-0.129
same,glycan array binding signal (z-score),[22],-0.046
same,glycan array binding signal (z-score),[23],-0.118
same,glycan array binding signal (z-score),[24],-0.12
same,glycan array binding signal (z-score),[25],-0.124
same,glycan array binding signal (z-score),[26],-0.138
same,glycan array binding signal (z-score),[27],-0.111
